We go through 86 sequences from the supplement of paper PMC3334620.

In all, about 33,000 sequences were measured (“E-score (-0.5 to 0.5)”: median about -0.021, highest 2% from about 0.32 on). This excerpt belongs to a sample that is enriched for the highest values.

This assay has as its target T1, Zap1 (UniProt P47043).
T1 sequence: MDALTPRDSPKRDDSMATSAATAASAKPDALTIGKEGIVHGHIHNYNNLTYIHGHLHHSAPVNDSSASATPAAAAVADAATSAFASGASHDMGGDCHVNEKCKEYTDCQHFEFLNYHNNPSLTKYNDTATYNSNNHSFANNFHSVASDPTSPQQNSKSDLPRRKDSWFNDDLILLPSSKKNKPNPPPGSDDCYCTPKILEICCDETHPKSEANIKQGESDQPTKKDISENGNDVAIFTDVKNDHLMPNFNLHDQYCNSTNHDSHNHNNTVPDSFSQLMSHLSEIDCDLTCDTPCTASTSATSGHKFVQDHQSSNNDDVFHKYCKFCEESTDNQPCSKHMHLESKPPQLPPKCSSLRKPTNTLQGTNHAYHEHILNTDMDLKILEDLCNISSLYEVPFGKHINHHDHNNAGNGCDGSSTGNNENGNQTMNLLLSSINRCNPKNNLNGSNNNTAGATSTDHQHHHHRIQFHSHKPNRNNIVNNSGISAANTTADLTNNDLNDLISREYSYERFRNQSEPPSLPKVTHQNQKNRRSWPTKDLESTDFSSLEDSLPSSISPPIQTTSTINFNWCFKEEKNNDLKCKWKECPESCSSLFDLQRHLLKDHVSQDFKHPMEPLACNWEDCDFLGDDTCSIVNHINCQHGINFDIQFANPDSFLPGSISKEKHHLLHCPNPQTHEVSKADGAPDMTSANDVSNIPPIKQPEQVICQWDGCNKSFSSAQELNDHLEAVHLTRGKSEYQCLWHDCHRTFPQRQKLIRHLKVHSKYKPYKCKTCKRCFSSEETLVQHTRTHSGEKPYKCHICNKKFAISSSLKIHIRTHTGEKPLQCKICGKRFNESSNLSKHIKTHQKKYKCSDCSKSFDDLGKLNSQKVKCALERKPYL
The assay is described as follows: PBM E-score (8-mer binding enrichment) (E-score (-0.5 to 0.5)); higher = stronger / more preferred TF binding. The settings on record: protein concentration: 200 nM; construct: GST-full length. The essentials: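 Each ungapped eight-base word and its reverse complement, pooled, received an E-score from the Universal PBM Analysis Suite. Underlying scans, normalised with masliner, recorded fluorescent anti-GST bound to GST-tagged yeast transcription factors. These were applied at about 100-200 nM to universal all-10-mer Agilent arrays double-stranded by primer extension.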
As to ATTCTCTC, the “PBM E-score” value came out at -0.0801.
As to ACGTTAAA, the “PBM E-score” value was 0.101.
In the case of ATAGCAGG it was 0.0205; in that of ACAACCGT, 0.0867.
The figure for AACTGCGC is -0.0727; for CAACCCGA it is 0.355.
The figure for AGTAACCG is 0.355; for GTTAGGAA it is 0.168.
On to ATGACCGC, for which the “PBM E-score” value was 0.302.
The figure for AAACCTAT is 0.164; for AGCCACCC it is -0.108.
In the case of CCAGAACA it was -0.00016; in that of GGGGTAAA, 0.269.
In the case of TAACCGAA it was 0.319; in that of ATGCCACC, -0.11.
As to ACGACCCT, the “PBM E-score” value is 0.348.
In the case of GTGAGTCA it was -0.0169; in that of AAGGGTCA, 0.439.
Turning to AAGGTTCG, the “PBM E-score” value is -0.0644.
The figure for CCTGCTCG is -0.0742; for CGTACCAA it is -0.0153; for ACTCTCGG it is 0.0208.
The figure for CAGCCAAG is -0.242; for CAATACCC it is 0.214.
The figure for ACTCAGAG is 0.11.
CGGTTATA: the “PBM E-score” value worked out at 0.405.
CAGACAGG: the “PBM E-score” value is -0.0636.
As to CATGACCC, the “PBM E-score” value amounted to 0.38.
The figure for GGGTACTA is 0.335; for CAAAGGTG it is 0.0139.
The figure for TACCTCCA is 0.303.
In the case of ACCTAACC it was 0.269; in that of CGGATTCC, -0.0353.
AGACAATA: the “PBM E-score” value is 0.0476.
In the case of ACCCTCCA it was 0.341; in that of CAGCTAAA, 0.0244.
In the case of GAATGGCC it was 0.188; in that of CTCTACGA, -0.0991; in that of GGTGGTTA, 0.433.
The figure for CAGGTTCC is 0.0995.
Consider GCATAACC, for which the “PBM E-score” value turned out to be 0.414.
In the case of CCTCTGAC it was 0.139.
In the case of AGGTATAT it was 0.115; in that of ATGGGTCC, 0.263; in that of AGAGTAAG, 0.0042.
In the case of ACCACCCG it was 0.184; in that of GCATCTTA, -0.0867.
Take AACCCTGA: the “PBM E-score” value was 0.461.
The figure for CGTACTCA is -0.0651; for GAGAATAA it is 0.0442.
Consider CTCTCACC, for which the “PBM E-score” value came out at 0.0392.
The figure for AAAGGTAG is 0.247.
In the case of CCTTTAAG it was 0.237.
In the case of CTGGCCCA it was -0.095.
With GAGAGAGC, the “PBM E-score” value came out at -0.261.
CTCACGAG: the “PBM E-score” value was 0.0376.
As to AGCCTTGC, the “PBM E-score” value was -0.257.
Regarding TCCCTCAA, the “PBM E-score” value is 0.014.
The figure for AGCAGCCG is 0.0213.
In the case of ATATGATA it was 0.348; in that of CAACCCCA, 0.42; in that of CGACCTCA, 0.081.
The figure for CCTGGCCC is -0.0746; for ACTTAACC it is 0.287.
With AACGTTAC, the “PBM E-score” value is 0.111.
In the case of GATGGGCC, the “PBM E-score” value is -0.145.
For ATGACTCG, the “PBM E-score” value is -0.115.
Consider ATACCCTC, for which the “PBM E-score” value stood at 0.323.
The figure for CTTCTCCC is -0.213; for ATGTTATA it is -0.0204; for GACAAACC it is 0.124.
The figure for AGCGGTTC is 0.164.
Regarding ATAACCCG, the “PBM E-score” value was 0.442.
In the case of GGGTTGGA it was 0.16; in that of AGTTAACC, 0.289.
In the case of GAGCGCCA it was -0.291; in that of AGCCACAA, 0.153; in that of CGTTAAAC, 0.21.
Take GCCATATA: the “PBM E-score” value was determined as 0.0242.
Consider GGTACCCA, for which the “PBM E-score” value amounted to 0.411.
Consider AGGTCGTG, for which the “PBM E-score” value was determined as 0.353.
In the case of ACCATAAT it was 0.255; in that of GACCTTGC, 0.133; in that of CATGAAAC, 0.0838.
In the case of CTTGACCA it was 0.147; in that of CCTAGAGA, -0.0434.
